Measured values reported in publication PMC7862700, “An all-to-all approach to the identification of sequence-specific readers for epigenetic DNA modifications on cytosine”.

Key:
Test in all cases: DAPPL (digital affinity profiling via proximity ligation, sequencing); 10 mM Tris-HCl pH 7.5, 50 mM NaCl, 1 mM DTT, 4% glycerol, room temperature, 30 min; GST-TFs on glutathione beads, 16-mer random dsDNA library, 0.1% formaldehyde crosslink after washing; high values mean tight binding
FLI1 = target: T1, FLI1 (Homo sapiens, UniProt Q01543 1-452); settings: protein: recombinant; tags: N-terminal GST; dsDNA, one strand shown
T1 sequence: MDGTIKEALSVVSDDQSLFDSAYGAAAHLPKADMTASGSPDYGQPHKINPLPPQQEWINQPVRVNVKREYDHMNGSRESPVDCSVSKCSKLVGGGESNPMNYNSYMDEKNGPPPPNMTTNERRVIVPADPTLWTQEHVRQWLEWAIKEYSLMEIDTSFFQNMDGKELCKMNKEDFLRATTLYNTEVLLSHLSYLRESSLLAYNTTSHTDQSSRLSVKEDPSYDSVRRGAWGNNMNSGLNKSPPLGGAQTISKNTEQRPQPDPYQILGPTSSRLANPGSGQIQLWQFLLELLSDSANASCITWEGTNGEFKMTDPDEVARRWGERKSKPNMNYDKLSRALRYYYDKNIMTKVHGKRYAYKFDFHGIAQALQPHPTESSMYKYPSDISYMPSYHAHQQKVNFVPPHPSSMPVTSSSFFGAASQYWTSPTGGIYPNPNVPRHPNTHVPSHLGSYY
How it was run: (§1)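 Pools were built from human transcription factors expressed in yeast as GST fusions, captured on glutathione beads and DNA-barcoded, along with a tag-only sample. Incubation with 200 nmole of a 16-mer random double-stranded DNA library lasted 30 min at room temperature in Tris/NaCl/DTT/glycerol buffer, and was followed by washing, 0.1% formaldehyde crosslinking, proximity ligation, PCR amplification and Illumina NextSeq500 sequencing. Binding signal is the quotient of each hexamer's read frequency for a factor and its frequency for the tag-only sample.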

ELK1 = target: T2, ELK1 (Homo sapiens, UniProt P19419 1-428); settings: protein: recombinant; tags: N-terminal GST; dsDNA, one strand shown
T2 sequence: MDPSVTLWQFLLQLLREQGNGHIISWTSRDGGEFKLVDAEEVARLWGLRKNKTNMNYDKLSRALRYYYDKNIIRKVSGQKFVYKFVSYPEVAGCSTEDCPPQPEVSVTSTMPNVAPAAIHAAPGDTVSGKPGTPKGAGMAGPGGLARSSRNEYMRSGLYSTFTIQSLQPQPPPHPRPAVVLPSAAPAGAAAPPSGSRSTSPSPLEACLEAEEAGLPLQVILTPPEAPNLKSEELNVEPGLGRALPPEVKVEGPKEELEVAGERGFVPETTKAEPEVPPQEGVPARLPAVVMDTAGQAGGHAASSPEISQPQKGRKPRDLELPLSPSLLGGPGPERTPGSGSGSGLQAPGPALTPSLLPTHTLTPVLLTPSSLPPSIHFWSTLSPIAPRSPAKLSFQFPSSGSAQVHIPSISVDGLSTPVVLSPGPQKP
How it was run: as §1

GABPA = target: T3, GABPA (Homo sapiens, UniProt Q06546 1-454); settings: protein: recombinant; tags: N-terminal GST; dsDNA, one strand shown
T3 sequence: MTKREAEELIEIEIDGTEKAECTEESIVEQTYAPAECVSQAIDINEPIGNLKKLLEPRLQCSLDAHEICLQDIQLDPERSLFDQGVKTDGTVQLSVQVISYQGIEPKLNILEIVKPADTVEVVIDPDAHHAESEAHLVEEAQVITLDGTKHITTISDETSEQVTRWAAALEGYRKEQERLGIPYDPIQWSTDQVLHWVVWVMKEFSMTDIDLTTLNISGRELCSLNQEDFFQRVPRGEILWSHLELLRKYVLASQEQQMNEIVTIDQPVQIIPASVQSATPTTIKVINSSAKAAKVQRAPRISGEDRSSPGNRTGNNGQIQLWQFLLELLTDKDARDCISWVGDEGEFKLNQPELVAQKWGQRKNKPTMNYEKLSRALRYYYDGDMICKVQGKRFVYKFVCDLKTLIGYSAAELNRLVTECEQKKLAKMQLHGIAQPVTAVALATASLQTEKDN
How it was run: as §1

ERG = target: T4, ERG (Homo sapiens, UniProt P11308 1-479); settings: protein: recombinant; tags: N-terminal GST; dsDNA, one strand shown
T4 sequence: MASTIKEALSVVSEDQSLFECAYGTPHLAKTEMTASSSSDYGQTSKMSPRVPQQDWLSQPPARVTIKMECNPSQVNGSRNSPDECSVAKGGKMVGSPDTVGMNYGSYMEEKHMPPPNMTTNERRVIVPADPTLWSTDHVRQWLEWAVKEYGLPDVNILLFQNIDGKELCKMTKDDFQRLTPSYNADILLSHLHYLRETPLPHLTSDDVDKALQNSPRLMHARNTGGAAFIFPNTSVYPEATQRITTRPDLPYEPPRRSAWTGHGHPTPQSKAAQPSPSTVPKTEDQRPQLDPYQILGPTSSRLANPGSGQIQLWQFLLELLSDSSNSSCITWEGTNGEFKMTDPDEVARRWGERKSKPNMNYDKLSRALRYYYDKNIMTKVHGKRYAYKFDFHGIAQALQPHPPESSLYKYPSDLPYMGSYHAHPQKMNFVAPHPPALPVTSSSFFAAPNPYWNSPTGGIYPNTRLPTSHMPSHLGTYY
How it was run: as §1

ELF1 = ELF1 (Homo sapiens, UniProt P32519 1-619); settings: protein: recombinant; tags: N-terminal GST; dsDNA, one strand shown
How it was run: as §1

EHF = target: T5, EHF (Homo sapiens, UniProt Q9NZC4 1-300); settings: protein: recombinant; tags: N-terminal GST; dsDNA, one strand shown
T5 sequence: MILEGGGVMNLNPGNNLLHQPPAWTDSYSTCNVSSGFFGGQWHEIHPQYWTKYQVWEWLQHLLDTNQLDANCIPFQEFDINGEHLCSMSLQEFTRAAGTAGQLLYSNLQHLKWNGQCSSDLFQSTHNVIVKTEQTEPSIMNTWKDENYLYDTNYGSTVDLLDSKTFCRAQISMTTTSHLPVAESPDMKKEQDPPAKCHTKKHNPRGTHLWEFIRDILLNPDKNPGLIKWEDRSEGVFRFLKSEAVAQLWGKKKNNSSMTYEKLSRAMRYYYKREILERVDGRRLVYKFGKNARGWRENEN
How it was run: as §1

SPI1 = SPI1 (Homo sapiens, UniProt P17947 1-270); settings: protein: recombinant; tags: N-terminal GST; dsDNA, one strand shown
How it was run: as §1

SPIB = SPIB (Homo sapiens, UniProt Q01892 1-262); settings: protein: recombinant; tags: N-terminal GST; dsDNA, one strand shown
How it was run: as §1

ELK3 = target: T6, ELK3 (Homo sapiens, UniProt P41970 1-407); settings: protein: recombinant; tags: N-terminal GST; dsDNA, one strand shown
T6 sequence: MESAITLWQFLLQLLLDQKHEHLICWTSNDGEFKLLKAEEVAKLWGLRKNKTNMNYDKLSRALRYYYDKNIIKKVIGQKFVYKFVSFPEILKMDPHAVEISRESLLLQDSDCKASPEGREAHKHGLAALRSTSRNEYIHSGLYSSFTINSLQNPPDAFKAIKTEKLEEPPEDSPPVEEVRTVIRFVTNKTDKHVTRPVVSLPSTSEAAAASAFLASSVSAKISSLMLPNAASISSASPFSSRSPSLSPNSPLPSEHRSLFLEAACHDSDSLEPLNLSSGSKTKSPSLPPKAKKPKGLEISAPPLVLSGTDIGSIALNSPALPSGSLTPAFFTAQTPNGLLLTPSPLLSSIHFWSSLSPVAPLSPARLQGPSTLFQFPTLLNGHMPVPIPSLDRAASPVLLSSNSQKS
How it was run: as §1

FEV = target: T7, FEV (Homo sapiens, UniProt Q99581 1-238); settings: protein: recombinant; tags: N-terminal GST; dsDNA, one strand shown
T7 sequence: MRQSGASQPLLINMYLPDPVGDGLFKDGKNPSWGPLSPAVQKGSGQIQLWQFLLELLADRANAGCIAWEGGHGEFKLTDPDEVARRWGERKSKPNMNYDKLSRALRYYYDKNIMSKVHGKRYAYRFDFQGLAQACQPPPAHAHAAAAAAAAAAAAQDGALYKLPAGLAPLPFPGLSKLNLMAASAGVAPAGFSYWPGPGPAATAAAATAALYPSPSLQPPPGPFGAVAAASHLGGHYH
How it was run: as §1

ETV5 = ETV5 (Homo sapiens, UniProt P41161 1-510); settings: protein: recombinant; tags: N-terminal GST; dsDNA, one strand shown
How it was run: as §1

HSF1 = HSF1 (Homo sapiens, UniProt Q00613 1-529); settings: protein: recombinant; tags: N-terminal GST; chain copies: 3; dsDNA, one strand shown
How it was run: as §1

SPIC = target: T8, SPIC (Homo sapiens, UniProt Q8N5J4 1-248); settings: protein: recombinant; tags: N-terminal GST; dsDNA, one strand shown
T8 sequence: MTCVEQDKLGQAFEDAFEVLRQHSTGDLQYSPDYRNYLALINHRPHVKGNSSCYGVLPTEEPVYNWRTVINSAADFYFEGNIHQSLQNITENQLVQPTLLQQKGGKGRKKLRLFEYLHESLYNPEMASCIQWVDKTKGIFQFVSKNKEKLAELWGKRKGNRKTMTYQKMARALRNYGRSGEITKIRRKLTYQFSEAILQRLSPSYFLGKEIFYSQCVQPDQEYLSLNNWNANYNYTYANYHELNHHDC
How it was run: as §1

ELF4 = ELF4 (Homo sapiens, UniProt Q99607 1-663); settings: protein: recombinant; tags: N-terminal GST; dsDNA, one strand shown
How it was run: as §1

ELK4 = target: T9, ELK4 (Homo sapiens, UniProt P28324-2 1-405); settings: protein: recombinant; tags: N-terminal GST; dsDNA, one strand shown
T9 sequence: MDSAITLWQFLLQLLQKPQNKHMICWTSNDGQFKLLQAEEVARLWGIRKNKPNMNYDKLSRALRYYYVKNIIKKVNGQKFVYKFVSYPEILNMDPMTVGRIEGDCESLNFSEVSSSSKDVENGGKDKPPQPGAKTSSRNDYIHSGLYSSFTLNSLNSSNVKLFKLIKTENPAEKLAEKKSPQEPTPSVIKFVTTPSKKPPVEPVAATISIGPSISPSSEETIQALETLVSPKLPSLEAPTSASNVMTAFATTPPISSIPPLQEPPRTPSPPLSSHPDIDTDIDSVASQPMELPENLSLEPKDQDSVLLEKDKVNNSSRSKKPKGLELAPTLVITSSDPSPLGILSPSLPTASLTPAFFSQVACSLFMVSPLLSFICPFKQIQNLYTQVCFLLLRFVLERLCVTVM
How it was run: as §1

ETV2 = target: T10, ETV2 (Homo sapiens, UniProt O00321 1-342); settings: protein: recombinant; tags: N-terminal GST; dsDNA, one strand shown
T10 sequence: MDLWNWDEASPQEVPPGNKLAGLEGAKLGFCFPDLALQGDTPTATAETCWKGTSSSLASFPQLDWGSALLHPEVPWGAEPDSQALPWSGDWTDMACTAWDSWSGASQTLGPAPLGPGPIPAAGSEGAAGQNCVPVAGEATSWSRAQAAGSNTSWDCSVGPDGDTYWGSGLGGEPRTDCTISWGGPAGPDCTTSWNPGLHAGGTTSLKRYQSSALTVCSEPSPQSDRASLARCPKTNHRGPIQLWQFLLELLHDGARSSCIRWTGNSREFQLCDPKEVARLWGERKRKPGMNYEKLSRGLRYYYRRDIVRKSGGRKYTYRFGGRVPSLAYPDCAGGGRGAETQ
How it was run: as §1

ELF3 = target: T11, ELF3 (Homo sapiens, UniProt P78545 1-371); settings: protein: recombinant; tags: N-terminal GST; dsDNA, one strand shown
T11 sequence: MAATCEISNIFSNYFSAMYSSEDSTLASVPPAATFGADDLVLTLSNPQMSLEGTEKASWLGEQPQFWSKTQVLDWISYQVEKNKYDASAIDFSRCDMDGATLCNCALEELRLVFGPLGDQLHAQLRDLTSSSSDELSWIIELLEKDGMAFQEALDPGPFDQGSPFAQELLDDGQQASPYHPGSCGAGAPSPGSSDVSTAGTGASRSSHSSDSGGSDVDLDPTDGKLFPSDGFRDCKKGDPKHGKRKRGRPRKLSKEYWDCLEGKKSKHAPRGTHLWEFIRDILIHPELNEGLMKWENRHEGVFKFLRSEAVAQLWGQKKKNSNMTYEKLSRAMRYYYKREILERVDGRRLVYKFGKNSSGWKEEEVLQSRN
How it was run: as §1

CRX = CRX (Homo sapiens, UniProt O43186 1-299); settings: protein: recombinant; tags: N-terminal GST; dsDNA, one strand shown
How it was run: as §1

ETV1 = ETV1 (Homo sapiens, UniProt P50549 1-477); settings: protein: recombinant; tags: N-terminal GST; dsDNA, one strand shown
How it was run: as §1

Chain of ETV1 (P50549 whole entry): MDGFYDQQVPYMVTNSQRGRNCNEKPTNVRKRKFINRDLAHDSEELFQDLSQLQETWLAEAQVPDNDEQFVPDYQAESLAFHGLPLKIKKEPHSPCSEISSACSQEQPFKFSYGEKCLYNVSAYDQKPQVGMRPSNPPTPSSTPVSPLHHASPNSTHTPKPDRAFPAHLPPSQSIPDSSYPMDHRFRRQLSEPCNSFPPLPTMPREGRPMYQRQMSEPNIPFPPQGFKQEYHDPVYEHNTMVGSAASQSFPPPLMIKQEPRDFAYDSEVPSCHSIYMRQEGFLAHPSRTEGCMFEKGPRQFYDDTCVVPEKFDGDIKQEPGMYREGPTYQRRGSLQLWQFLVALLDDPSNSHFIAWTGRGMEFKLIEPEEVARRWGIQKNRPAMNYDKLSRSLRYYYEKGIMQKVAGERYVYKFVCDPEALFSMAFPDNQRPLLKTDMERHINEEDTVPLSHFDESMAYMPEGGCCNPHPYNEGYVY
Chain of CRX (O43186 whole entry): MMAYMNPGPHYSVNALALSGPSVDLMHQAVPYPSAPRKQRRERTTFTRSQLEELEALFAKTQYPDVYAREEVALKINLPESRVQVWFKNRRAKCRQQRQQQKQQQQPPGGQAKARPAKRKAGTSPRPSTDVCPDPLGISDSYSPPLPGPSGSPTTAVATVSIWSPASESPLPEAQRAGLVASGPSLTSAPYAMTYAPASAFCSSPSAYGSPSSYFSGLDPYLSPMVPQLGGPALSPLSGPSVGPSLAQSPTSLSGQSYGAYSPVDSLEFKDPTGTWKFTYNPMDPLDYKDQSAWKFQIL
Chain of ELF4 (Q99607 whole entry): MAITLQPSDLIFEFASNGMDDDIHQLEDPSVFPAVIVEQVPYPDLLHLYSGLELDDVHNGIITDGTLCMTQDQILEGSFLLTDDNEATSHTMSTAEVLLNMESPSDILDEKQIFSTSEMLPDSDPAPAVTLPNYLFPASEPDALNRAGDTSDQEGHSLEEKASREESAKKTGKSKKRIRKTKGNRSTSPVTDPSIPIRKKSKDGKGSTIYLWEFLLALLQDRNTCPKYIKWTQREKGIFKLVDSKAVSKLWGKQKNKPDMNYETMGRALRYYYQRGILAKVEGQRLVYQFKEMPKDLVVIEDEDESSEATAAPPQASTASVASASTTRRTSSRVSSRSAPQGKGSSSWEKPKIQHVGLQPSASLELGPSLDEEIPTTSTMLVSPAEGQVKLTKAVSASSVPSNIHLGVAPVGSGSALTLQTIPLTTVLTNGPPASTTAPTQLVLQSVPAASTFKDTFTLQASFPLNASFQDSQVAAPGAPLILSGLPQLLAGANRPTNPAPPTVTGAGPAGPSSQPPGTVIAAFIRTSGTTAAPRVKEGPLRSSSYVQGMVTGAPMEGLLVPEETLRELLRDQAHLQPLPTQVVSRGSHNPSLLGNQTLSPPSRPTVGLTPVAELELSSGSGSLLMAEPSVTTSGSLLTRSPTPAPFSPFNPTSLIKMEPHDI
Chain of HSF1 (Q00613 whole entry): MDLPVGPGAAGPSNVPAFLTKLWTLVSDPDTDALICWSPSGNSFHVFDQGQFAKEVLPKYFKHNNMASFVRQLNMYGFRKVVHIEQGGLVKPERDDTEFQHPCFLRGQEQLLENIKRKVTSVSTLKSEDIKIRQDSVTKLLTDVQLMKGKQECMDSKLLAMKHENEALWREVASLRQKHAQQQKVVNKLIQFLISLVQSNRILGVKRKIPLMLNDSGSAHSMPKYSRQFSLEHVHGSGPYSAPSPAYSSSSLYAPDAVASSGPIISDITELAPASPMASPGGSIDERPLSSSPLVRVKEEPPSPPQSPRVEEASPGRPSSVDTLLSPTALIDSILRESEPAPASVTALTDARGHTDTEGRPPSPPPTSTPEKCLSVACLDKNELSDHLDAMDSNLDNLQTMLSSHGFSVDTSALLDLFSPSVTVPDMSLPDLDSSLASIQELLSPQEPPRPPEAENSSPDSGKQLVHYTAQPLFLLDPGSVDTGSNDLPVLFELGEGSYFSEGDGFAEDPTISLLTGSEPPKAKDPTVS
Chain of SPIB (Q01892 whole entry): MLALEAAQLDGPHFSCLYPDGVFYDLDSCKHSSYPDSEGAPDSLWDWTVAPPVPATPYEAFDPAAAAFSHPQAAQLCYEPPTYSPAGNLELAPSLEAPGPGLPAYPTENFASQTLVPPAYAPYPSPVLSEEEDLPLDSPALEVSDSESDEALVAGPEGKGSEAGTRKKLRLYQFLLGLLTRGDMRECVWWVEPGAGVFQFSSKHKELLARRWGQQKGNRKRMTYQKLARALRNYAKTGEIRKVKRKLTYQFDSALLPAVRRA
Chain of ELF1 (P32519 whole entry): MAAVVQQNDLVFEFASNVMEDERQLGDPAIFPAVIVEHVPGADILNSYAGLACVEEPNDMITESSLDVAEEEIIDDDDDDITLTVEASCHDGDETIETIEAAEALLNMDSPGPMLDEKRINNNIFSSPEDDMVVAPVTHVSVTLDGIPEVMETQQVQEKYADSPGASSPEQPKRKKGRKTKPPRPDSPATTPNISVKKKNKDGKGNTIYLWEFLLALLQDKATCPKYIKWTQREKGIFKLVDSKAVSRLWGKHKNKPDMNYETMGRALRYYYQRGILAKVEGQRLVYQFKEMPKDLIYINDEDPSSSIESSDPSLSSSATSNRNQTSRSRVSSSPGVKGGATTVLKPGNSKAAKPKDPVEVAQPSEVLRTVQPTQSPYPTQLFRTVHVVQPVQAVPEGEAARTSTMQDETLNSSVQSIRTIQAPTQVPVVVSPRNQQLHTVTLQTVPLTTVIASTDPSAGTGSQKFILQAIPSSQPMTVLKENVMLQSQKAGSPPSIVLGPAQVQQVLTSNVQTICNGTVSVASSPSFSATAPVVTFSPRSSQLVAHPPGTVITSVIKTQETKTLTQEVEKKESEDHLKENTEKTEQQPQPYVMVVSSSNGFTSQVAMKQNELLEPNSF
Chain of ETV5 (P41161 whole entry): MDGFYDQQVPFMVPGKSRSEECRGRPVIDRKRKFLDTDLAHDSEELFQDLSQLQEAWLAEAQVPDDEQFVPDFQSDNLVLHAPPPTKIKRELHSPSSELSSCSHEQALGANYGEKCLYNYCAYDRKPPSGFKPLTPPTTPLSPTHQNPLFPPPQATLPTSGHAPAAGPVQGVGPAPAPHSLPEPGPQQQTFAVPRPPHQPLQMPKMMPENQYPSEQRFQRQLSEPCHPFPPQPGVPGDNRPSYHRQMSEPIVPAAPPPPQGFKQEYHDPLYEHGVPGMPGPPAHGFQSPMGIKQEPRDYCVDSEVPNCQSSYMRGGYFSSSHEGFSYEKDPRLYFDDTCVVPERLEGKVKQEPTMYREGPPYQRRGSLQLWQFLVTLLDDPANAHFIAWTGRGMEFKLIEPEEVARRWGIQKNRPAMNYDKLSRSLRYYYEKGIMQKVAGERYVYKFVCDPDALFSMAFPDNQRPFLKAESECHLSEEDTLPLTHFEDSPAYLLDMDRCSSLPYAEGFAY

CTTAGT was tested, and the binding signal (FLI1) was 1.17 fold enrichment (6-mer frequency, TF over GST control), the binding signal (ELK1) was 1.17 fold enrichment (6-mer frequency, TF over GST control) and the binding signal (GABPA) was 1.2 fold enrichment (6-mer frequency, TF over GST control). The binding signal (ERG) was 1.18 fold enrichment (6-mer frequency, TF over GST control), the binding signal (ELF1) was 1.25 fold enrichment (6-mer frequency, TF over GST control) and the binding signal (EHF) was 1.22 fold enrichment (6-mer frequency, TF over GST control). For the same sequence, the binding signal (SPI1) was 1.07 fold enrichment (6-mer frequency, TF over GST control), the binding signal (SPIB) was 1.19 fold enrichment (6-mer frequency, TF over GST control) and the binding signal (ELK3) was 1.19 fold enrichment (6-mer frequency, TF over GST control). The binding signal (FEV) was 1.13 fold enrichment (6-mer frequency, TF over GST control), the binding signal (ETV5) was 1.3 fold enrichment (6-mer frequency, TF over GST control) and the binding signal (HSF1) was 1.49 fold enrichment (6-mer frequency, TF over GST control). The binding signal (SPIC) was 1.09 fold enrichment (6-mer frequency, TF over GST control), the binding signal (ELF4) was 1.26 fold enrichment (6-mer frequency, TF over GST control) and the binding signal (ELK4) was 1.12 fold enrichment (6-mer frequency, TF over GST control). The binding signal (ETV2) was 1.06 fold enrichment (6-mer frequency, TF over GST control), the binding signal (ELF3) was 1.18 fold enrichment (6-mer frequency, TF over GST control) and the binding signal (CRX) was 1.98 fold enrichment (6-mer frequency, TF over GST control). The binding signal (ETV1) was 1.17 fold enrichment (6-mer frequency, TF over GST control).
